Test results as given in the supplement of paper PMC10849652.
Of roughly 8,800 targets only a part is listed; those with a hit were picked by preference. About 0.5% of all pairs of compound and target were hits.

What was measured:
Assay in all cases: log2 fold change, soluble protein after heating vs DMSO (PISA); higher = thermal stabilisation; K562 lysate, 10 uM; active = over 0.2 and 3.5 SD of the protein, either way, in both replicates (recomputed)
[1] = compound: NCC(=O)Nc1ccc(-n2nc(C(F)(F)F)cc2-c2ccc3c(ccc4ccccc43)c2)cc1
Outline: (§1)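 Pellets of K562 cells were dounce-homogenised in PBS pH 7.4 with 1 mM MgCl2, and the crude extract was held at 1 mg/mL protein for a 30 min treatment with 10 μM compound. Aliquots were heated for 3 min over 48°C-58°C and pooled before NP-40 was added to 0.5% at 4°C. The supernatant from 21,000xg for 90 min was quantified by TMTpro 16plex LC-MS/MS with channel sums equalised. Values are reported from duplicates as log-two fold change in thermal stability relative to solvent controls.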

[2] = compound: O=C(CCCCCCC(=O)Nc1ccccc1)NO [vorinostat]
Outline: as §1

[3] = compound: O=C(O)c1ccc2c(c1)nc(Nc1cccc(Cl)c1)c1ccncc12 [silmitasertib]
Outline: as §1

[4] = compound: O=C1NC(=O)C(c2cnc3ccccn23)=C1c1cn2c3c(cc(F)cc13)CN(C(=O)N1CCCCC1)CC2
Outline: as §1

[5] = compound: c1cn2cc(-c3ccc4cn[nH]c4c3)nc(Nc3ccc(N4CCOCC4)cc3)c2n1 [entospletinib]
Outline: as §1

Measured: log2 fold change

PUF60 (UniProt Q9UHX1)
Sequence of UniProt Q9UHX1 (Q9UHX1 whole entry, looked up): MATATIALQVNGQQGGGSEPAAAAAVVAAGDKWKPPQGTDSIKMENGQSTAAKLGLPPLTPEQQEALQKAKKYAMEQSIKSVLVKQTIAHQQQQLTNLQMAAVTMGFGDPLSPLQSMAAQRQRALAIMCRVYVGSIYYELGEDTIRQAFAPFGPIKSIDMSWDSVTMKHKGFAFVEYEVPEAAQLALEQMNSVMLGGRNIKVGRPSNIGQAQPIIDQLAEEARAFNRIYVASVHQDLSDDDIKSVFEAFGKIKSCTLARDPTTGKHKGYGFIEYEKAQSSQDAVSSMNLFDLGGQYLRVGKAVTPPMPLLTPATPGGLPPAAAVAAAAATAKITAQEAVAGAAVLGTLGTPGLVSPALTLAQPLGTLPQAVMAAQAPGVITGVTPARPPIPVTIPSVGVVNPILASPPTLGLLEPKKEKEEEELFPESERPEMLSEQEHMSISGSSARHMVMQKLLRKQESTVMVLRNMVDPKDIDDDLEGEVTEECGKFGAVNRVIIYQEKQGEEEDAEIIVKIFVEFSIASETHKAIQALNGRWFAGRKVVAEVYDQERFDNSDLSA
inactive: [1] -0.007 | [2] 0.15 | [3] -0.029 | [4] 0.002 | [5] 0.002

PUF60 isoform 2 (UniProt Q9UHX1)
inactive: [1] -0.061 | [2] 0.23 | [3] 0.075 | [4] 0.026 | [5] 0.027

PELO (UniProt Q9BRX2)
Sequence of UniProt Q9BRX2 (Q9BRX2 whole entry, looked up): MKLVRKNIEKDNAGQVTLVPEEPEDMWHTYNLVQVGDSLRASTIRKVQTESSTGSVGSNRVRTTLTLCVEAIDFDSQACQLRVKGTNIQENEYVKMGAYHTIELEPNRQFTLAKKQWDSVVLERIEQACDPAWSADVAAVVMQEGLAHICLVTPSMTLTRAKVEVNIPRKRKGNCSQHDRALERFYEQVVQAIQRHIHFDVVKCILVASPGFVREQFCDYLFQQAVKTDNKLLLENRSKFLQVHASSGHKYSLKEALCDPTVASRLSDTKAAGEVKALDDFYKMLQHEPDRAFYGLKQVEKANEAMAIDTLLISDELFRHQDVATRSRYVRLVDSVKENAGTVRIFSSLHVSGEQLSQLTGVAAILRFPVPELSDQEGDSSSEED
inactive: [1] 0.021 | [3] 0.058 | [4] 0.02 | [5] 0.006
active: [2] -0.495

PTMA (UniProt P06454)
Sequence of UniProt P06454 (P06454 whole entry, looked up): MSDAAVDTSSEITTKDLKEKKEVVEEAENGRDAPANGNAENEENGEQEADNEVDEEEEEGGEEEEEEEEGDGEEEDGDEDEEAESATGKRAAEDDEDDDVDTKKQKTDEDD
inactive: [1] -0.002 | [2] 0.093 | [3] -0.036 | [4] 0.023 | [5] -0.025

PPIC (UniProt P45877)
Sequence of UniProt P45877 (P45877 whole entry, looked up): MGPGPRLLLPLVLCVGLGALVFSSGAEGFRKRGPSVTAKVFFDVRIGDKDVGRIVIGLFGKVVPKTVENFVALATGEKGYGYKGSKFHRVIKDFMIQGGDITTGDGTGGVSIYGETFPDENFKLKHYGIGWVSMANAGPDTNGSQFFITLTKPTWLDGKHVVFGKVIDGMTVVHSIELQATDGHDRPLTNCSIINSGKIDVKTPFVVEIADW
inactive: [1] 0.12 | [2] 0.044 | [3] 0.021 | [4] 0.262

PTK2B (UniProt Q14289)
Sequence of UniProt Q14289 (Q14289 whole entry, looked up): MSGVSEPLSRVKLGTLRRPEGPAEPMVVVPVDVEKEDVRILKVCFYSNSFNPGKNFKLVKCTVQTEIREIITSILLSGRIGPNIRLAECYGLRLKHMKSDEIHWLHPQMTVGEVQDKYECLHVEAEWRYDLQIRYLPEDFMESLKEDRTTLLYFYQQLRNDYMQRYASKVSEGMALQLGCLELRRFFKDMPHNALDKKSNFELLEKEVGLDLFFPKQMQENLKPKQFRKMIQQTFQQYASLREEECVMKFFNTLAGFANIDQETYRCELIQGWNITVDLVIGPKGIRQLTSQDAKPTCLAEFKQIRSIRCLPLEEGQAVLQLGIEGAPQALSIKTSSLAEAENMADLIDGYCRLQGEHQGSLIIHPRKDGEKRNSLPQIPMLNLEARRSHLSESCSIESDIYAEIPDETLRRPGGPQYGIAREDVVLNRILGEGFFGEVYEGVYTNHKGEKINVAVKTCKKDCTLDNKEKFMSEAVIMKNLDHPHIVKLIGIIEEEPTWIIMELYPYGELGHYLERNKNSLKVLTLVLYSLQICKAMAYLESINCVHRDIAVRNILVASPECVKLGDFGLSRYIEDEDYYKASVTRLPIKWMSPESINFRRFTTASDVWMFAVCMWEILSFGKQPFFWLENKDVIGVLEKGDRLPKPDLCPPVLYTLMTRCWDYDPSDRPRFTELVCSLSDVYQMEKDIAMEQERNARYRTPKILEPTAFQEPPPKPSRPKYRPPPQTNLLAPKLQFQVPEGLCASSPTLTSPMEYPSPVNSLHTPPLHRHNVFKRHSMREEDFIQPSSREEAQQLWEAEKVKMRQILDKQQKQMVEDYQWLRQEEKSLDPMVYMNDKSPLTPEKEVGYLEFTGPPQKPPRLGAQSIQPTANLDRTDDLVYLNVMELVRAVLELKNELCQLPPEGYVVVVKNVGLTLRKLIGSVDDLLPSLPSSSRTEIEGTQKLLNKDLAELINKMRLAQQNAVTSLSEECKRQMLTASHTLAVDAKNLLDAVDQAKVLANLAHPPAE
inactive: [1] 0.016 | [3] 0.021 | [4] -0.088 | [5] -0.002
active: [2] -0.339

PCBD2 (UniProt Q9H0N5)
Sequence of UniProt Q9H0N5 (Q9H0N5 whole entry, looked up): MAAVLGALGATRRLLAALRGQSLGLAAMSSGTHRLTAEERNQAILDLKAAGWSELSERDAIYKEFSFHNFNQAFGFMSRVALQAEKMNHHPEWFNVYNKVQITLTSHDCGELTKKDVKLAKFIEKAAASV
inactive: [1] 0.008 | [2] 0.034 | [3] 0.01 | [4] -0.006 | [5] 0.003

PHGDH (UniProt O43175)
Sequence of UniProt O43175 (O43175 whole entry, looked up): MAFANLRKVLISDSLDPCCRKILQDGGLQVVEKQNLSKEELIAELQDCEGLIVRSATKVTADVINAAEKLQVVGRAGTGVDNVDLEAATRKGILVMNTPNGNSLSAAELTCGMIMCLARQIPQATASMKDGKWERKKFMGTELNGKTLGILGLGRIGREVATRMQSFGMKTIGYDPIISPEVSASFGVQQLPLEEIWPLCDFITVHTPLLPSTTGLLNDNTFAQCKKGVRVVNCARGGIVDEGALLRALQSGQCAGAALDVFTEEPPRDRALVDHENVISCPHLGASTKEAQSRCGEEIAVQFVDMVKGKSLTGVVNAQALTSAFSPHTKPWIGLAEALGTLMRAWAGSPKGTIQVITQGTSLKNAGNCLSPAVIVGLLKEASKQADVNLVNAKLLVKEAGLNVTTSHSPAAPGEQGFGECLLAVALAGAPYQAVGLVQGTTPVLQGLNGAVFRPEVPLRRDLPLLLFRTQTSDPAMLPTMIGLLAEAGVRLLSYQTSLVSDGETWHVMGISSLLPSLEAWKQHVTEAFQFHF
active: [2] -0.939
inactive: [1] 0.023 | [3] 0.031 | [4] 0.028 | [5] 0.016

PCBP2 isoform 3 (UniProt Q15366)
Sequence of UniProt Q15366 (Q15366 whole entry, looked up): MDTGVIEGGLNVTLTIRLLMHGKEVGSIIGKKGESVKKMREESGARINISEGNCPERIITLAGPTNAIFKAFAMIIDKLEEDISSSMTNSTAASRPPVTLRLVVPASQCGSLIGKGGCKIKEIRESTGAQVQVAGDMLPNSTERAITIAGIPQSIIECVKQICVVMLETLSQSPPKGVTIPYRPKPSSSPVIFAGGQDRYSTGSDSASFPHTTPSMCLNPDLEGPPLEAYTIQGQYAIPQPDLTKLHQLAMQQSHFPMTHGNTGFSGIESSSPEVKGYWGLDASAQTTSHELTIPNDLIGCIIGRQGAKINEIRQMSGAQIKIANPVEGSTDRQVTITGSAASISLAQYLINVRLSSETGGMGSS
active: [2] -0.252
inactive: [1] -0.071 | [3] 0.042 | [4] -0.035 | [5] 0.01
